Shown are actives, neighbours in structure and some others; about 4.3% of the full set was active somewhere.
DRD3 antagonist: qHTS of D3 Dopamine Receptor Antagonist: qHTS; max response, negative = inhibition, %; actives 2.5% (n = 360,000); D3R cells, DiscoveRx beta-arrestin luminescence, antagonist mode; active compounds read low; D(3) dopamine receptor (Homo sapiens), P35462; in the data active means max response below about -50%; inconclusive means no clear call, values can overlap the other calls
Target sequence (P35462 whole entry, looked up): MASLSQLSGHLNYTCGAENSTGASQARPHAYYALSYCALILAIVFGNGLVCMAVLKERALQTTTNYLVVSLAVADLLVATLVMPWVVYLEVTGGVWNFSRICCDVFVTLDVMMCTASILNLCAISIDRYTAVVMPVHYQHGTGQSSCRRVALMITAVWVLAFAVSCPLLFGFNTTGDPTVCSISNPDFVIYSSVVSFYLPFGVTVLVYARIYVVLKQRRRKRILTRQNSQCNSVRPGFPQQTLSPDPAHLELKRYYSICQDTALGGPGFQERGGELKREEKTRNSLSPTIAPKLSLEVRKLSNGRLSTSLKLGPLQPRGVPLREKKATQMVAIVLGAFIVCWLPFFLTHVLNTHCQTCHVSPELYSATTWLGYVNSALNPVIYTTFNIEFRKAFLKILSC
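Cells plated overnight at 1500 cells/well, then exposed to library compounds with dopamine controls for 90 minutes at 37 degrees C. DiscoveRx reagent added for 30–60 minutes at room temperature; luminescence read, quantitative HTS format.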
D3 ag: qHTS of D3 Dopamine Receptor Agonist: qHTS; actives 0.58% (n = 410,000); max activation, %; D(3) dopamine receptor (Homo sapiens), P35462; D3R DiscoveRx beta-arrestin cells, luminescence, 90 min; in the data active means max activation above about 30%
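Cells at 1500/well, incubated overnight, then treated with pinned compounds (dopamine as control) for 90 min at 37 degrees C. DiscoveRx reagent added for 30 - 60 minutes at room temperature; luminescence read.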
GLP-1R inv ag: qHTS of GLP-1 Receptor Inverse Agonists (Inhibition Mode); Glucagon-like peptide 1 receptor (Homo sapiens), P43220; HEK293 GLP-1R CRE-luciferase, luminescence, 24 h; GLP-1R form is constitutively active; Potency, µM (titrated, usually from 38.3 µM), most hits filed as inhibitors; actives 1.6% (n = 410,000); further: nearly all actives have a fitted effect of over 55% in size
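qHTS in 1536-well format: reporter HEK293 cells expressing constitutive GLP-1R activity in DMEM + 10% Nu serum, 24 hr with compounds at 37 deg C, luminescence read after 12 min with detection reagent.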
GLP1R ag: qHTS of GLP-1 Receptor Agonists; Glucagon-like peptide 1 receptor (Homo sapiens), P43220; HEK293 GLP-1R CRE-luciferase, luminescence, 4-6 h; cells express a hypersensitive GLP-1R form; Potency, µM (highest dose often 45.6 µM), actives largely listed as activators; actives 0.007% (n = 380,000); AID 624172, 2012
A number is an active result; n = inactive; u = inconclusive; x = no result shown. Unless noted, the call rests on the fitted dose curve; in most records, active means well fitted curve in the direction sought with a large enough effect; inconclusive means small, poorly fitted or top-dose-only effect, or another doubt; inactive means no such curve, though single readings can be large; an effect the other way counts as inactive or inconclusive.

SMILES	DRD3 antagonist	D3 ag	GLP-1R inv ag	GLP1R ag
CCCCC(Sc1nc2cc3c(cc2c(=O)n1CCCC(=O)NCc1ccc2c(c1)OCO2)OCO3)C(=O)OCC (configuration not stated)	x	n	n	x
COC(=O)c1cccc(NC2=NS(=O)(=O)c3ccccc32)c1	x	n	n	x
CCCC[C@@H](CN[C@H](C)CNC)NCC1CCC(C(C)(C)C)CC1 (some centres not stated)	n	n	11.2µM	n
CCOC(=O)[C@H](CCc1ccccc1)N[C@@H](C)C(=O)N1C(=O)N(C)C[C@H]1C(=O)O	x	n	x	n
COc1ccc(S(=O)(=O)N2CCN(CCOc3ccccc3Cl)CC2)cc1OC	n	36	u	n
COc1cc(C=O)ccc1OCCOc1ccccc1[N+](=O)[O-]	-61.7	n	n	n
Cc1nn(C(=O)c2cccc([N+](=O)[O-])c2C)c(C)c1S(=O)(=O)N1CCCCCC1	x	n	n	x
CCc1nn2c(=O)c(S(=O)(=O)Nc3ccc(OC)c(Cl)c3)c(C)nc2s1	x	n	n	x
CCC(=O)Nc1ccc(-c2ccc(N3CCC(C)CC3)nn2)cc1	n	n	7.94µM	n
COc1ccc([N+](=O)[O-])cc1NCc1cccnc1	n	n	n	n
CCCCC(=O)NC(c1ccc(Cl)cc1Cl)c1ccc2cccnc2c1O (configuration not stated)	n	33	n	n
COc1cccc2c1C(CCCC(=O)O)CCC2 (configuration not stated)	n	n	n	n
COc1ccc(NC(=O)CN2C(=O)C(c3ccccc3)=NC23CCCCCC3)cc1	n	n	u	n
COc1ccc(CNC(=O)C(C)Sc2ccc(C)cc2)cc1 (configuration not stated)	n	n	u	n
CCC(=O)NC(c1cc(Cl)c2cccnc2c1O)C1CC1 (configuration not stated)	x	x	x	n
Cc1oc(-c2ccccc2F)nc1CS(=O)(=O)CC(=O)NCCCN1CCc2ccccc2C1	-77	n	u	n
CCc1ccc(CN2CCC(n3nccc3NC(=O)c3ccccc3C)CC2)cc1	n	n	5.6µM	n
Cc1oc(-c2ccc(C(=O)NCCC(C)C)cc2)nc1CN1CCc2ccccc21	x	n	u	n
Brc1cccc(-c2nnn3c2nc(N2CCCCC2)c2ccccc23)c1	x	n	n	n
CCC1Nc2ncnc(N3CCN(c4ccccn4)CC3)c2N(Cc2ccc(Cl)cc2)C1=O (configuration not stated)	-103.7	n	u	n
CNc1ccccc1C(C)(C)c1cc(-c2cccc(OC)c2)no1	n	n	7.1µM	n
O=C(COc1ccccc1)NC1CCN(Cc2ccccc2)CC1	u	n	n	n
CC1=C(C(=O)Nc2cccc(C(F)(F)F)c2)C2(CCN(C(C)C)CC2)OC1=O	x	n	n	x
CC(=O)Nc1ccc(CN2CCC2(C)C(=O)NC2CCN(Cc3ccccc3)CC2)cc1 (configuration not stated)	n	n	n	n
CN1CCN(C(CNS(=O)(=O)c2ccc(Br)cc2)c2ccc3c(c2)OCO3)CC1 (configuration not stated)	n	n	10µM	n
SMILES	DRD3 antagonist	D3 ag	GLP-1R inv ag	GLP1R ag
CCOc1cc(C(=O)NCc2ccncc2)cc(OCC)c1OCC	-100.2	n	n	n
CC(=O)Nc1ccc(S(=O)(=O)NCc2ccc(C(=O)NCc3ccc(Cl)cc3)cc2)cc1	n	n	n	n
CCOC(=O)CSc1nc2ccccc2n2cnnc12	-51.5	n	n	n
Cc1ccc(CN2CCC(c3cc(-c4ccc(Cl)cc4)n[nH]3)CC2)cc1	-91	n	u	n
COCCNCCCOc1ccc(Cl)cc1Br	-78.2	n	u	n
CC(=O)Nc1ccc(S(=O)(=O)NC2CCCCCC2)cc1	n	n	n	n
COC(=O)c1cc(=O)n(Cc2ccc3c(c2)OCO3)c(=Nc2ccc(F)cc2)s1	n	n	u	n
CCn1nc(C(=O)Nc2ccc3nc(C)sc3c2)c2ccccc2c1=O	-86	n	n	n
CCOc1ccc(N(CC(=O)Nc2cccc(F)c2)S(=O)(=O)c2c(C)noc2C)cc1	n	n	u	n
COC(=O)CN1C(c2cccc(Cl)c2)=Nc2ccc(Cl)cc2C1c1ccccc1 (configuration not stated)	n	n	n	n
COc1cc2c(cc1OC)C(c1ccccc1C)CC(=O)N2 (configuration not stated)	n	n	n	n
Cc1ccc(CNC(=O)Cn2ccn(-c3ccc(F)c(F)c3)c(=O)c2=O)cc1	x	n	n	x
CCc1ccc(OCC(=O)N(Cc2ccc(C)cc2)Cc2ccco2)cc1	x	n	u	x
COc1ccccc1-c1cnnc(N/N=C/c2ccc(-c3cccc(Br)c3)o2)n1	n	56.6	n	n
O=C(Nc1ccc(Cl)cc1)N1CCCN(c2ccc(C(F)(F)F)cc2[N+](=O)[O-])CC1	n	n	2.82µM	n
Cc1ccc(NC(=O)c2ccc(=O)n(CC(=O)Nc3cc(C)cc(C)c3)n2)cc1	x	n	n	x
COc1ccc(O)c(C2Nc3ccccc3-n3c(-c4ccccc4)c4c(=O)n(C)c(=O)n(C)c4c32)c1 (configuration not stated)	x	45	n	x
Cc1cccc(NC2=NC(C)(C)N=C(N)N2)c1	n	n	u	n
CCN1C(=O)[C@@H]2[C@@H](c3ccc(-c4ccc(F)cc4)c(OC)c3)N3CCCC[C@@]3(C(=O)OC)[C@@H]2C1=O	n	33	n	n
CCCNC(=O)NC(=O)CN1C(=O)NC(C)(c2ccc3ccccc3c2)C1=O (configuration not stated)	n	34.5	u	n
CCOc1cccc(CC(=O)N2CCc3c([nH]c4ccccc34)C2c2ccccc2)c1OCC (configuration not stated)	x	n	u	x
O=c1c(-c2ccccc2)nc2ccccc2n1C(c1ccccc1)c1nc2ccccc2[nH]1 (configuration not stated)	n	n	1.6µM	x
CCC(C)(CC(=O)O)CC(=O)Nc1cc(C(F)(F)F)cc(C(F)(F)F)c1 (configuration not stated)	n	31.5	n	n
